# DRD3 antagonist: blocks the human D3 dopamine receptor. AID 652054. P35462. max response, negative = inhibition, %. 2.5% of 360,000 active. D3R cells, DiscoveRx beta-arrestin luminescence, antagonist mode; hits give low values; in the data active = max response below about -50%; inconclusive = no clear call, values can overlap the other calls
# Target sequence (P35462 whole entry, looked up): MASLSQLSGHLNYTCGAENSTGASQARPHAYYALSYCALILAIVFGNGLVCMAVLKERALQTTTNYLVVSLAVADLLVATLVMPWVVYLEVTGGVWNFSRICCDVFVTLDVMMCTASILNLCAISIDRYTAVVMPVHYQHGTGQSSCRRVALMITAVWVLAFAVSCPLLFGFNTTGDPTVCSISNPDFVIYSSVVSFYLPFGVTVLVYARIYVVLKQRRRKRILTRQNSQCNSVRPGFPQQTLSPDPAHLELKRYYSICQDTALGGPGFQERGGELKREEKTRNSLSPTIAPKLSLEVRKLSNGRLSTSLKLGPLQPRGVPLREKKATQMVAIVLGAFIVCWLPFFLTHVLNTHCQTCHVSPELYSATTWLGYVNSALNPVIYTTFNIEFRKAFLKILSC
#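 Cells expressing the human receptor were seeded at 1500 cells/well, incubated overnight at 37 degrees C in 5% CO2, then exposed to library compounds with dopamine controls for 90 minutes at 37 degrees C before luminescent detection.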
# B2AR arrestin: recruits beta-arrestin to the human beta2-adrenergic receptor | P07550 | beta-arrestin recruitment to beta2AR, cell-based reporter | Potency, µM (highest dose often 46.1 µM), most hits filed as activators | 0.02% of 330,000 active; active = well fitted activation curve with a large enough effect; inconclusive = small, poorly fitted or top-dose-only effect; note: nearly all actives have a fitted effect of over 65% in size
# D3 ag: activates the human D3 dopamine receptor; P35462; D3R DiscoveRx beta-arrestin cells, luminescence, 90 min; max activation, %; 0.58% of 410,000 active; AID 652048; in the data active = max activation above about 30%
#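 Agonist-mode cell screen: cells plated at 1500/well and incubated overnight at 37 °C, then exposed to library compounds for 90 min at 37 °C. Detection reagent was added for 30–60 min at room temperature, and luminescence was read.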
# Giardia killer: Giardia lamblia killing. activity change, % at 7.66 µM, hits read low. 0.15% of 340,000 active. Giardia lamblia trophozoite viability. AID 540267; in the data active = activity change below about -80%; inconclusive = between about -30% and that limit;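 note: parasites exposed to compound for two days anaerobically before the ATP read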
#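 Anaerobic 48 hrs incubation at 37 deg C of 100 trophozoites/well with test compounds; ATPLite 1-Step luminescence, 15-30 min RT, reports cellular ATP as viability.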
# A number is an active result; i = inactive; ? = inconclusive; nt = not tested or not shown. In the library only some 2.8% were active in any assay of this set; here they are far more common.
SMILES,DRD3 antagonist,B2AR arrestin,D3 ag,Giardia killer
Cc1ncc(CN2CCC(n3nccc3NC(=O)c3ccccc3)CC2)s1,i,i,i,i
CCOC(=O)C1(C)/C(=N/Nc2ccccc2)C(=O)C(=O)N1c1ccccc1 (stereo not drawn),-58,i,i,i
O=C1c2ccccc2S(=O)(=O)c2cc(C(=O)N3CCN(c4ccccc4)CC3)ccc21,i,nt,i,i
COCCNC(=O)C(=O)NCC(c1cccnc1)N1CCN(c2ccccc2OC)CC1 (stereo not drawn),nt,nt,i,nt
O=C(Cc1cccs1)NC1CC(=O)N(c2ccc(F)cc2)C1 (stereo not drawn),nt,nt,i,nt
O=C1CC(SCc2nc3ccccc3[nH]2)C(=O)N1c1ccc(F)cc1 (stereo not drawn),-65.8,i,i,i
CCCC(CCC)C(=O)NC1CCN(Cc2ccccc2)CC1,i,i,i,i
Cc1cccc(OCC(=O)Nc2ccc3c(c2)nc(CCNC(=O)c2ccco2)n3C)c1,nt,nt,i,nt
Cc1ccn2c(Nc3ccc4c(c3)OCO4)c(-c3ccccn3)nc2c1,-54,i,i,i
CC(C)CCNC(=O)COc1ccc2c(c1)C(=O)CC(C)(C)O2,i,i,i,i
COc1ccc(N2CCN(CCNC(=O)Nc3ccc(C)c(Cl)c3)CC2)cc1,?,i,i,i
O=C(O)c1ccc(Nc2ccc([N+](=O)[O-])c3nonc23)cc1,-77.3,i,i,i
N#CC(C#N)=C1C=CC=CN1/C(=C\c1ccco1)C(=O)c1ccc(-c2ccccc2)cc1,-92,i,i,i
O=C(NNC(=O)c1cccc(O)c1)Nc1ccc([N+](=O)[O-])cc1,-57,i,i,i
COc1ccc(CCNC(=O)c2cc(Sc3cccc(Cl)c3)nc3ccccc23)cc1OC,nt,nt,i,nt
CC1=C(C)C(=O)C(C(CCCCCC(=O)O)c2ccccc2)=C(C)C1=O (stereo not drawn),nt,nt,i,nt
O=C(CCC1CCN(Cc2ccccc2)CC1)c1ccc2c(c1)NCCCC2,nt,nt,i,nt
Cc1ncc([N+](=O)[O-])n1CCOC(=O)c1cc(Cl)cc(Cl)c1N,i,i,i,-86
CCOC(=O)C1CCCN(c2nc3c(S(=O)(=O)c4ccc(Br)cc4)nnn3c3ccsc23)C1 (stereo not drawn),nt,nt,i,nt
Cc1cc(C)cc(S(=O)(=O)N2CCN(c3nc(-c4cccs4)nc4ccccc34)CC2)c1,nt,nt,nt,i
NS(=O)(=O)c1ccc(N=Nc2ccc(=O)[nH]c2O)cc1,-102,i,i,i
CCN(CC)c1cc2c(c3c1ccn3C)C1CCC2C1 (stereo not drawn),-61.3,nt,i,nt
Cc1nn(CC(=O)NCc2cccc(F)c2)c(=O)c2c(C)n(-c3ccc(Cl)cc3)nc12,nt,nt,i,nt
Nc1nc(N2CCN(C(=O)c3ccco3)CC2)nc2ccccc12,i,i,i,i
CC(=O)Oc1ccc(N2C(=O)c3cccc4c([N+](=O)[O-])ccc(c34)C2=O)cc1,-100,i,i,i
SMILES,DRD3 antagonist,B2AR arrestin,D3 ag,Giardia killer
Cc1c(C(=O)N/N=C/c2cccs2)nnn1-c1nonc1N,i,i,36.0,i
CC(=O)N(c1ccccc1C)C1CCCC1,i,i,i,i
Cc1ccc(C)c(-c2cc(C(=O)Nc3nccs3)c3ccccc3n2)c1,i,i,32.1,i
O=C1c2ccccc2C(=O)c2c1oc(C(F)(F)F)c2C(=O)c1ccccc1,-70,i,i,i
CCc1nn(Cc2cccc(F)c2)c(=O)c2cc3cc(C)ccc3n12,nt,nt,i,nt
CC1(C)C(\C=C/C=C\C=C/C=C2/N(CCCCS(=O)(=O)O)c3ccc4ccccc4c3C2(C)C)=[N+](CCCCS(=O)(=O)[O-])c2ccc3ccccc3c21,nt,nt,i,nt
FC(F)OC(Cl)C(F)(F)F (stereo not drawn),nt,nt,i,nt
CN(C)c1ccc(CNC(=O)C2(C)Cc3c(-c4cccc(C(F)(F)F)c4)ccnc3O2)cc1 (stereo not drawn),-84,nt,i,nt
COC(=O)c1[nH]c2ccccc2c1NC(=O)CCN1CCN(C2CCCCC2)CC1,nt,i,nt,nt
Cc1cccc(N2CC(c3nc4ccc(C)cc4[nH]3)CC2=O)c1 (stereo not drawn),nt,nt,i,nt
CC(C)(C)C1CCc2c(sc(NC(=O)CSc3ncn[nH]3)c2C#N)C1 (stereo not drawn),i,i,36,i
C[n+]1c(/C=C/c2ccc(O)cc2)ccc2ccccc21,?,i,i,i
Cc1ccc2oc(=O)c(S(=O)(=O)c3ccc(C(C)(C)C)cc3)cc2c1,nt,nt,i,nt
COc1ccc(NS(=O)(=O)c2cc([N+](=O)[O-])ccc2N/N=C\c2c(C)[nH]c3ccccc23)cc1,i,i,i,i
COC(=O)c1sccc1NC(=O)c1cc(C)on1,-53,i,i,i
Cc1cc(OCC(=O)NCC2(N3CCN(C)CC3)CCCCC2)cc(C)c1Cl,nt,nt,i,nt
C=C1C(=O)O[C@H]2[C@H]1CC/C(C)=C\CC[C@@]1(C)O[C@@H]21,nt,nt,i,nt
O=C(CN1CCC(n2nnc3cc(F)ccc32)CC1)Nc1ccccc1N1CCOCC1,-54.8,i,i,i
CCCOc1ccc(F)cc1-c1cc(C(=O)NCc2ccccc2)[nH]n1,-99,nt,i,nt
CN1CCN(NC(=O)CN2C(=O)/C(=C/c3ccccc3Cl)SC2=S)CC1,-64,i,i,i
CCN1CCCC1CNC(=O)c1cc(N)ccc1OC (stereo not drawn),-52,nt,i,i
O=C(CSc1nc2ccccc2c(=O)n1-c1ccc(F)cc1)Nc1ccc(N2CCOCC2)cc1,i,i,i,i
N#CC1(CCCN2CCCCC2)c2ccccc2CCc2ccccc21,-93.0,nt,i,i
CCc1cccc2c1Sc1ccccc1CC2N1CCNCC1 (stereo not drawn),-63,nt,i,i
CC(C(=O)NCc1ccccc1)N1Cc2ccccc2C1=O (stereo not drawn),nt,nt,i,nt
SMILES,DRD3 antagonist,B2AR arrestin,D3 ag,Giardia killer
COC(=O)c1ccccc1NC(=O)CN1CCC(n2nnc3cc(F)ccc32)CC1,i,i,i,i
CC(=O)N1CCc2cc(Br)cc(S(=O)(=O)NCCCN3CCCC(C)C3)c21 (stereo not drawn),-60,i,i,i
Cc1cccc(C)c1-n1c(C)cc(/C=N/NC(N)=S)c1C,-84,?,i,i
OC[C@H]1OC([S-])[C@H](O)[C@@H](O)[C@@H]1O.[Au+] (stereo partly drawn),nt,nt,i,nt
CN(C)c1ccc(/C=N/N2C(=S)SC(C)(C)C2N(O)C(=O)Nc2ccc([N+](=O)[O-])cc2)cc1 (stereo not drawn),-66.5,i,i,i
CCOc1ccc(S(=O)(=O)N2CCC(c3ccncc3)CC2)cc1,nt,nt,i,nt
Cc1cc(F)ccc1-c1cc(C(=O)Nc2ccc(F)cc2)[nH]n1,-58,nt,i,nt
O=C(NC(=S)N(Cc1ccccc1)Cc1ccccc1)c1ccccc1F,-69,i,i,i
COc1ccc(NC(=O)Cn2c(=O)n(Cc3ccco3)c(=O)c3oc4ccccc4c32)cc1Cl,nt,nt,i,nt
Cc1cccc(N2CC(C)Cn3c2nc2c3c(=O)n(CC(=O)O)c(=O)n2C)c1 (stereo not drawn),nt,nt,i,nt
O=C(NC1CCN(Cc2ccccc2)CC1)c1ccc(Cl)cc1Cl,?,i,i,i
CCN(C[C@H]1N[C@@](Cc2ccccc2)(C(=O)OC)[C@H]2C(=O)N(Cc3ccccc3)C(=O)[C@@H]12)S(=O)(=O)c1ccccc1,-72,i,i,i

# Assay outcomes from PubChem BioAssay.
